Compounds without any hit were thinned out: in the full panel of roughly 83,000, 20% have a hit.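 Assay: single dose, 48 h. Readout: percent growth (0 = no net growth; negative = cell death). Active: <10.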 Values without a mark were called inactive. Active and inactive are the calls of the source.
What was measured:
Experiment in all cases: NCI-60 one-dose screen, 48 h (100 = growth as untreated, 0 = no growth, -100 = all killed)
Conditions in all cases: 10 µM unless noted
SR leukemia = tested on: SR leukemia
RPMI-8226 leukemia = tested on: RPMI-8226 leukemia
OVCAR-8 ovarian = tested on: OVCAR-8 ovarian
OVCAR-5 ovarian = tested on: OVCAR-5 ovarian
OVCAR-4 ovarian = tested on: OVCAR-4 ovarian
IGROV1 ovarian = tested on: IGROV1 ovarian
OVCAR-3 ovarian = tested on: OVCAR-3 ovarian
NCI/ADR-RES ovarian = tested on: NCI/ADR-RES ovarian
HS 578T breast = tested on: HS 578T breast
SK-OV-3 ovarian = tested on: SK-OV-3 ovarian

Row | SMILES | growth (SR leukemia) | growth (RPMI-8226 leukemia) | growth (OVCAR-8 ovarian) | growth (OVCAR-5 ovarian) | growth (OVCAR-4 ovarian) | growth (IGROV1 ovarian) | growth (OVCAR-3 ovarian) | growth (NCI/ADR-RES ovarian) | growth (HS 578T breast) | growth (SK-OV-3 ovarian)
1 | CC1CC(C)(C)OB(OC(C)CC(C)(C)OB2OC(C)CC(C)(C)O2)O1 (stereo unspecified) | 96.9% | 100% | 102% | 103% | 111% | 107% | 76.6% | 101% | – | –
2 | NNc1cccc([N+](=O)[O-])c1 | 35% | 90.9% | 78% | 94.8% | 107% | 83% | 100% | 76.3% | 106% | –
3 | O=[N+]([O-])/C(=C/c1ccccc1)c1ccccc1 | 88.5% | 108% | 105% | 103% | 99% | 104% | 109% | 106% | – | 100%
4 | CC(=O)Nc1ccc(C(=O)CCl)cc1 | -17.9% (active) | 25.2% | 92.1% | 94.5% | 60.6% | 93.2% | -21.6% (active) | 84.5% | 19% | –
5 | N#CCc1cccc2ccccc12 | 100% | 103% | 105% | 110% | – | 106% | 120% | 115% | 122% | 113%
6 | Nc1nc(-c2ccccc2)nc(N)c1N=O | 27.4% | 41% | 54.3% | 96.9% | 83.9% | 68.6% | 27.7% | 78.5% | 65% | –
7 | Nc1ccc(Oc2ccccc2)c(Cl)c1 | 92.1% | 101% | 95% | 83.9% | – | 112% | 113% | 114% | 91.7% | 91.6%
8 | Nc1cc(-c2ccccc2)ccc1O | 28.7% | -11.7% (active) | 62.7% | 104% | 91.4% | 115% | – | 88.4% | – | 113%
9 | CC1(C)CCCC2=C1C(=O)N(SC(Cl)(Cl)Cl)C2=O | 77.2% | 91.9% | 102% | 103% | 98.2% | 103% | 104% | 105% | – | 93.7%
10 | CN(C)c1ccc(/C=C/c2ccnc3ccccc23)cc1 | 21% | 11.7% | 20.2% | 84.4% | 69.6% | – | 45.1% | – | 53.5% | –
11 | CCCC[n+]1c(/C=C\c2c(OC)cc(OC)cc2OC)ccc2ccccc21 | -34.6% (active) | -25.6% (active) | -27.7% (active) | 24.3% | 9.07% (active) | 9.69% (active) | -16.7% (active) | 76.8% | – | -14.3% (active)
12 | CN=C(N)N/N=C(\C)c1ccc2c(c1)Cc1ccccc1-2 | -62.4% (active) | -20.7% (active) | -66.9% (active) | -69.1% (active) | – | 20.5% | -88.1% (active) | -29.7% (active) | -19.1% (active) | -74.8% (active)
13 | Cc1ccc(NC2=CC(=O)C(=O)c3ccccc32)cc1 | 25.9% | – | 25% | -25.4% (active) | -0.0623% (active) | 17.6% | 13.7% | – | – | 79.9%
14 | O=C1/C(=C\c2ccc([N+](=O)[O-])cc2)CS(=O)(=O)C/C1=C/c1ccc([N+](=O)[O-])cc1 | 0.134% (active) | -19.4% (active) | – | -99% (active) | -90.2% (active) | -82.4% (active) | -90.1% (active) | -80.4% (active) | – | -43.3% (active)
15 | O=C(OC12CC3CC(CC(C3)C1)C2)c1ccc(NCc2cc(O)ccc2O)cc1 | -19.4% (active) | -36% (active) | – | -63.4% (active) | -85.5% (active) | -81.4% (active) | -90.3% (active) | -79.1% (active) | – | 45.7%
16 | O=C(O)c1cc2c(s1)C(=O)c1sccc1C2=O | -12.3% (active) | 74.3% | – | 78.3% | -6.65% (active) | 56.3% | -18.6% (active) | 15.1% | -18.8% (active) | 115%
17 | O=C1C=CC(=O)c2c(O)c(CO)c(CO)c(O)c21 | 83.3% | 18.2% | – | 84.8% | 64.9% | 52.7% | 98.3% | 97.2% | 113% | 109%
18 | COC1CC(C)C(OC)c2cc(O)cc(c2O)NC(=O)/C(C)=C/C=C\C(C)C(OC(N)=O)/C(C)=C\C(C)C1OC (stereo unspecified) | -5.85% (active) | 1.65% (active) | – | 27.2% | -39.9% (active) | -0.486% (active) | 20.2% | -67.2% (active) | – | 16.1%
19 | CN1CCC(CN2c3ccccc3Sc3ccccc32)C1 (stereo unspecified) | 79.2% | 78.7% | – | 84.1% | 94.4% | – | 88.8% | 85.8% | 86.1% | 109%
20 | COC1=CC(=O)c2c(O)c3c(c(O)c2C1=O)CC(C)(O)OC3 (stereo unspecified) | 14.3% | 34.7% | – | 35.4% | -12.8% (active) | – | -0.531% (active) | -4.8% (active) | 67.2% | 86.9%
21 | Cc1cc(I)nc2ccccc12 | 107% | – | 107% | 100% | 112% | 104% | 130% | 109% | – | 109%
22 | O=C1C=CC(=O)N1c1ccccc1 | 45.2% | – | 99.5% | 96.4% | – | 105% | 1.28% (active) | 97.7% | 103% | 109%
23 | NNc1ccc(Cl)cc1Cl | 57.3% | – | 52.7% | 88.8% | 89.2% | – | 87.4% | 53.5% | 84.1% | 69.7%
24 | NC(=S)N/N=C/c1ncccc1O | 12.1% | 11.3% | – | -8.61% (active) | 35.2% | -11.2% (active) | 27.7% | -27.4% (active) | – | 47.3%
25 | NC(=Nc1nc(-c2ccccn2)cc2ccccc12)c1ccccn1 | 6.67% (active) | -11.3% (active) | – | -15.7% (active) | 27.1% | -9.19% (active) | 29.3% | -31.2% (active) | – | 19.7%
26 | S=c1[nH]c2cc(Cl)ccc2s1 | 106% | – | 103% | 98.6% | 106% | 105% | 102% | 105% | – | 102%
27 | COc1cc(NCc2ccc3nc(N)nc(N)c3c2C)cc(OC)c1OC (tested in a mixture with another compound) | 31.7% | 41.7% | – | 36.9% | – | -10.2% (active) | 55.3% | 32.2% | 44.1% | 58%
28 | COc1ccc2c(c1OC)OCC(CN(C)C)C2=O (stereo unspecified) | 78.2% | -40.8% (active) | – | 92.9% | -50.8% (active) | 93.3% | 92.4% | 106% | 106% | 108%
29 | Oc1ccc2ccccc2c1N=Nc1ccccn1 | 8.18% (active) | – | 15.6% | 46.8% | -6.48% (active) | 25% | 20.7% | 0.488% (active) | – | 33.6%
30 | C1=C(c2ccccc2)c2ccccc2C1 | 93.6% | – | 114% | 92% | 105% | 101% | 106% | 101% | 95.2% | 109%

From PubChem BioAssay (NCI)
